From PubChem
TDP1 inh = inhibitors of human tyrosyl-DNA phosphodiesterase TDP1; recombinant TDP1, AlphaScreen DNA substrate cleavage; Q9NUW8; hit rate 0.28% among 350,000; Potency, µM (highest dose often 130 µM), for inactives: at the top dose activity change, negative = inhibition, actives largely listed as inhibitors; AID 485290; further: on the % scale 0 is the no-effect control and ±100 the full control effect; nearly all actives have a fitted effect of over 40% in size
Target sequence (Q9NUW8 whole entry, looked up): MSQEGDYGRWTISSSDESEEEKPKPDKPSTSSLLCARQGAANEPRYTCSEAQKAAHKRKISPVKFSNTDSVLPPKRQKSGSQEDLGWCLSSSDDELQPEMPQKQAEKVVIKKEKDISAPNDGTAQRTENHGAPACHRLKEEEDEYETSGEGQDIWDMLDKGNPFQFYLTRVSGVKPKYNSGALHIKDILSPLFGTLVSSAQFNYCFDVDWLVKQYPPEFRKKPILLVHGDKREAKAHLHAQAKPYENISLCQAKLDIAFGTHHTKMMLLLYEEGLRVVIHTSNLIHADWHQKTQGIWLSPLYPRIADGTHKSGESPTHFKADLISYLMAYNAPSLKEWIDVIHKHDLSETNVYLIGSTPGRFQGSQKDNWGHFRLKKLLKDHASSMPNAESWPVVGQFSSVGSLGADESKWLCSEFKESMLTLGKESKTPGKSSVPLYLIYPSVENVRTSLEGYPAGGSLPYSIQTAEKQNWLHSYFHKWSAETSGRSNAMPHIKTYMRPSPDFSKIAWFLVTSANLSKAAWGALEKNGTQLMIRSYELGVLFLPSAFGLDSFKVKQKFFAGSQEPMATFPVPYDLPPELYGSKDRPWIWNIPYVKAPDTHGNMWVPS
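AlphaScreen read-out: signal falls as enzyme removes the 3' tyrosine-FITC from a 5'-biotinylated DNA oligo (15 nM, 5 min, RT). Enzyme was E. coli-made recombinant Tdp1 at 1 nM, exposed to compound for 15 min beforehand; beads 10 ug/ml, 10 min.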
TDP1 cell noCPT = qHTS for Inhibitors of human tyrosyl-DNA phosphodiesterase 1 (TDP1): qHTS in cells in absence of CPT. hit rate 15% among 420,000. DT40 Tdp1-/- hTDP1 cells, no CPT, ATP luminescence, 48 h. AID 686978, 2013. Potency, µM (series often up to 46.2 µM), for the others: at the highest dose activity change, negative = growth inhibition, actives largely listed as inhibitors; further: on the % scale 0 is the no-effect control and ±100 the full control effect; nearly all actives have a fitted effect of over 55% in size
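Growth kinetics read by CellTiter-Glo luminescence after ≥48 hr at 37 °C. Cells: DT40 Tdp1-/- stably carrying human TDP1, 400 per well, compound exposure in the absence of CPT (DMSO vehicle).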
DT40 TDP1 CPT = growth inhibition of DT40 Tdp1-/-;hTDP1 cells with camptothecin (screen for TDP1 inhibitors). chicken DT40 Tdp1-/-;hTDP1 cells + 20 nM CPT, ATP luminescence, 48 h. Potency, µM (top dose mostly 46.2 µM), for the others: at the highest dose activity change, negative = growth inhibition, hits mostly inhibitors. hit rate 12% among 420,000; further: on the % scale 0 is the no-effect control and ±100 the full control effect; nearly all actives have a fitted effect of over 55% in size
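Chicken DT40 Tdp1-/- cells stably complemented with human TDP1 were seeded at 400 cells/well in medium containing 20 nM camptothecin, exposed to pin-transferred compounds, and grown at 37 °C for at least 48 hr. Viability was read as ATP luminescence.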
ClpP mod = qHTS Assay for Activators of ClpP. hit rate 1.9% among 340,000. Potency, µM (doses to about 57.5 µM), for the others: at the highest dose activity change, negative = active. purified B. subtilis ClpP, FRET peptide cleavage, 20 min. AID 651965, 2013. ATP-dependent Clp protease proteolytic subunit (Bacillus subtilis (strain 168)), P80244; active means well fitted falling curve with a large enough effect; inconclusive means small, poorly fitted or top-dose-only effect; inactive means no such curve, though single readings can be large or run the other way; further: the source files actives as falling curves though it sought activators and does not explain the sign; nearly all actives have a fitted effect of over 65% in size
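FRET quenching reversal measured ClpP activation: 10 microg/mL B. subtilis ClpP at pH 8 with the FRET-FV decapeptide, read at 430 nm after 320 nm excitation. The 20-min minus 0-min signal was scaled between DMSO/no-enzyme wells and ADEP (5.8 microM final).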
Numbers without * were called inactive; ? = inconclusive; / = no result given; [ ] = remark or other dose. This is a sample that favours compounds with a hit; in the whole collection about 17% have one here. Unless noted, the call rests on the fitted dose curve; in most records, active means well fitted curve in the direction sought with a large enough effect; inconclusive means small, poorly fitted or top-dose-only effect, or another doubt; inactive means no such curve, though single readings can be large; an effect the other way counts as inactive or inconclusive. Potency means the concentration at half of the fitted maximal effect.

SMILES	TDP1 inh	TDP1 cell noCPT	DT40 TDP1 CPT	ClpP mod
CC1(c2ccccc2)CC(C)(C)N2C(=O)Cc3cccc1c32 (configuration not stated)	3%	?	?	1%
COc1cc(C2Sc3ccccc3NC3=C2C(=O)OC3)cc(OC)c1OC (configuration not stated)	3%[56.1 µM]	?	16µM*	-7%
Cc1cccc(C)c1NC(=O)C(C1CC1)n1c(-c2ccc(C(F)(F)F)cc2)nc2ccccc21 (configuration not stated)	/	18µM*	?	5%
CC1CCC(NC(=O)c2ccc(CSc3nc4ccncc4n3Cc3ccc(F)cc3)cc2)CC1 (configuration not stated)	8%	7.3µM*	?	-10%
COc1ccc(C(C)=O)cc1CSc1nc(NCc2ccc(Cl)cc2)c2ccccc2n1	6%	-23%	?	1%
COc1ccc(NS(=O)(=O)c2cc(C)ccc2OC)cc1OC	3%	-14%	-15%	-23%
CC(=O)Nc1ccc(-c2ccnc3c2CC(C)(C(=O)NCC2CC2)O3)cc1 (configuration not stated)	/	?	-25%	5%
O=C(CCc1nc2sc3c(c2c(=O)[nH]1)CCCC3)Nc1cccc(Cl)c1	/	21µM*	?	-3%
CN(C)c1ccc(NC(=O)CSC2=Nc3ccccc3C3=NC(CC(=O)NCc4ccccc4)C(=O)N23)cc1 (configuration not stated)	9%	-11%	-8%	3%
CCn1cc(C2=NC(C(C)C)CO2)c2ccccc21 (configuration not stated)	4%	-25%	-20%	-20%
COc1ccc([C@H]2CC(=O)C=C(c3ccc(O)cc3)C2)cc1OC	4%	21µM*	?	1%
Oc1ccc(Cl)cc1CNc1cnc2ccccc2c1	4%	29µM*	?	4%
CN(Cc1ccccc1C(F)(F)F)C(=O)C1CCC(=O)N(CC2CCCCC2)C1 (configuration not stated)	/	-13%	-23%	0%
CN(C)/C=C/C=C1C(=O)CCCC1=O	22µM*	1%	2%	-1%
O=C(Cc1cccc(C(F)(F)F)c1)Nc1cccc(S(=O)(=O)N2CCCC2)c1	1%	?	16µM*	1%
CCOC(=O)c1ccc(NC(=O)c2ccc3c(c2)C(=O)N(CC2CCCO2)C3=O)cc1 (configuration not stated)	2%	18µM*	?	26%
COc1ccc(-c2c(C)c3ccc(O)c(CN4CCCCC4)c3oc2=O)cc1OC	3%	-18%	-5%	4%
O=C(Nc1nc(-c2ccccc2)cs1)c1ccc(N2CCOCC2)c([N+](=O)[O-])c1	5%	8.2µM*	15µM*	-5%
Cc1cc(NC(=O)Cn2nc(C)c([N+](=O)[O-])c2C)no1	-1%	-10%	-12%	1%
CCc1ccc(CNC(=O)C2CCCN(c3nn4cc(-c5ccc(F)cc5)nc4s3)C2)cc1 (configuration not stated)	11%	16µM*	16µM*	1%
COc1ccc(-c2ccc(C(=O)Nc3cccc(Oc4ccccc4)c3)c3occc23)c(C)c1	/	16µM*	23µM*	5%
C=CCn1c(SCC(=O)c2cccs2)nc2sc(C)cc2c1=O	5%	21µM*	?	0%
COc1ccccc1C(=O)Nc1ccc2c(c1)CCCN2C(=O)c1cccs1	3%	21µM*	?	/
COc1ccc(OC)c(S(=O)(=O)N2CCCC(C(=O)N3CCCCCC3)C2)c1 (configuration not stated)	1%	-7%	-1%	-2%
COC(=O)[C@@]1(Cc2ccccc2)[C@H]2C(=O)N(Cc3ccccc3)C(=O)[C@H]2[C@H]2CN=C(SCC(=O)c3ccccc3)N21	2%[56.1 µM]	18µM*	?	-1%
SMILES	TDP1 inh	TDP1 cell noCPT	DT40 TDP1 CPT	ClpP mod
CC(Sc1nnc(NCc2ccccc2)s1)C(=O)Nc1ccc2c(c1)C(=O)c1ccccc1C2=O (configuration not stated)	5%	18µM*	?	2%
O=C(O)C1Cc2[nH]cnc2C(c2ccccc2O)N1 (configuration not stated)	0%	4%	13%	28µM*
COc1ccccc1C(=O)N1CCCC(C)(C(=O)NS(=O)(=O)C2CC2)C1 (configuration not stated)	/	1.6µM*	?	-8%
COc1cc2ccccc2cc1C(=O)N/N=C/c1cccs1	/	1.8µM*	2.3µM*	-11%
CC(=NNC(=S)Nc1ccc(C)cc1)c1ccccn1	/	0.018µM*	0.018µM*	-30%
Cc1cccc(CN2CCC(Oc3ccc(C(=O)N4CCCC4)cc3)CC2)n1	3%	-20%	1%	0%
CC(=O)N1CCOc2ccc(S(=O)(=O)N3CCC(C(=O)NCc4ccc(C)cc4)CC3)cc21	0%	15%	-3%	-1%
O=C(Nc1ccc2nc(SCC(=O)N3CCCC3)sc2c1)c1ccccc1	-2%	1%	1%	?
CCCCOc1ccc(C(O)(CC)CCN2CCOCC2)cc1 (configuration not stated)	3%	-27%	-26%	1%
COc1cccc(-c2ccc(NC(=O)C3CCCN(Cc4ccc(CO)o4)C3)cc2)c1 (configuration not stated)	2%	16µM*	16µM*	0%
COc1cccc(-c2nn(Cc3ccccc3)cc2CO)c1	6%	-32%	0%	/
COCCCN1C(=O)C(CC(=O)NC(c2ccccc2)c2ccccc2)CC(C(=O)N(C(C)C)C(C)C)=C1C (configuration not stated)	/	?	?	-3%
CCOC(=O)C1CCN(C(=O)c2oc3ccc(S(=O)(=O)N4CC(C)CC(C)C4)cc3c2C)CC1 (configuration not stated)	0%	16µM*	18µM*	0%
C=CC(C)(C)c1[nH]cnc1/C=C1\NC(=O)C(C(C)C)NC1=O (configuration not stated)	/	16µM*	12µM*	-15%
Cc1cc(C)n(-c2ccc(C(=O)Nc3ccc(S(=O)(=O)N(C)C)cc3)cc2)n1	5%	23µM*	?	3%
COc1ccc(-c2csc3ncnc(N4CCN(S(=O)(=O)c5ccc(Cl)s5)CC4)c23)cc1	/	29µM*	?	/
O=C(Nc1ncc([N+](=O)[O-])s1)c1ccc2c(c1)OCO2	10%	18µM*	?	0%
Cc1ccc(-c2nc(S(=O)(=O)c3ccc(C)cc3)c(N3CCN(c4ccccc4)CC3)o2)cc1	5%	?	-13%	-6%
COc1cccc(-n2c(=O)c3c(C)c(C)sc3n(CC(=O)NCc3ccccc3)c2=O)c1	3%	5%	-3%	1%
CCn1cc(C(=O)N(C)c2cc(C)ccc2C)c2cc(OC)c(OC)cc2c1=O	3%	21µM*	26µM*	-5%
NC(=O)C(=O)O	-7%[56.1 µM]	/	/	/
CC[C@H](C)C(=O)O[C@H]1CCC=C2C=C[C@H](C)[C@H](CC[C@@H]3C[C@H](O)CC(=O)O3)[C@H]21	11%[56.1 µM]	13µM*	19µM*	/
Cc1cccc(CNc2ncnc3ccc(-c4ccc5c(c4)OCO5)cc23)c1	4%	18µM*	?	/
COc1ccc(S(=O)(=O)N2CCCC2CNC(=O)C(=O)NCc2cccs2)cc1 (configuration not stated)	/	?	?	-6%
